# Assay outcomes as filed in PubChem BioAssay.
# The entries come from a sample that favours hits as a whole.
# AmpC inh no detg – inhibitors of E. coli AmpC beta-lactamase without detergent; P00811; AmpC nitrocefin hydrolysis, absorbance 480 nm, 0.0001% Triton; Potency, µM (doses to about 57.1 µM), most hits filed as inhibitors; 0.52% of 330,000 active; AID 485341; also: nearly all actives have a fitted effect of over 20% in size
# Target sequence (P00811 whole entry, looked up): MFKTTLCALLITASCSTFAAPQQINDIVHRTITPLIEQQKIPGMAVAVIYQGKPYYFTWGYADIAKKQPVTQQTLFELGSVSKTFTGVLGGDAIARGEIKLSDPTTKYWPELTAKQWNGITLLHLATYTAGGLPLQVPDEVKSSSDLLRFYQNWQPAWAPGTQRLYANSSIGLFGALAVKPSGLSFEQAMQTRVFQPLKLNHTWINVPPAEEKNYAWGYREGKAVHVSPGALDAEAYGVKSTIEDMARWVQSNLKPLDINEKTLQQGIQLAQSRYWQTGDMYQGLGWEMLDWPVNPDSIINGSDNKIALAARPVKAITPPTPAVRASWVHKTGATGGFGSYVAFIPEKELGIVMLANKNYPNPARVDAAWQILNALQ
#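 20 mM phosphate pH 7.0 + 0.01% (detergent screen) or 0.0001% Triton X-100; 5.3 nM AmpC reagent; cpd preinc 15 min RT; nitrocefin (800 uM stock) to start; A480 q20 s × 4 min; Activity was normalised to no-enzyme and no-compound control wells.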
# NS1 function inh – inhibitors of influenza NS1 protein function; Potency, µM (doses to about 46.1 µM); 0.4% of 270,000 active; calls by dose curve; also: actives are rising curves; nearly all actives have a fitted effect of over 50% in size
#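 OD600 was taken as the measure of yeast growth restored by compound in an NS1-expressing S. cerevisiae strain. Cells had been washed out of glucose medium and diluted 1:100 into galactose -URA medium, pH 6.0.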
# AmpC detergent – blocks E. coli AmpC beta-lactamase in detergent assay. Potency, µM (top dose mostly 114 µM), usual class: inhibitors. AmpC hydrolysis of nitrocefin, absorbance 480 nm, 0.01% Triton. 0.041% of 370,000 active. P00811; also: nearly all actives have a fitted effect of over 25% in size
#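 AmpC (5.3 nM in the dispensed reagent) in 20 mM phosphate pH 7.0 with 0.01% (detergent screen) or 0.0001% Triton X-100 was preincubated with compounds for 15 min at room temperature. Nitrocefin was then added from an 800 uM solution, and hydrolysis was followed at 480 nm.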
# Shiga inhibitor – Shiga toxin inhibition; inhibition, % at 38.7 µM; Vero cells, Shiga toxin protein synthesis inhibition reporter; 9.2% of 290,000 active; AID 2315; in the data active = inhibition mostly above about 28%, no sharp cut-off; inactive = mostly below about 43%
# Cycloheximide cs – affects cycloheximide protein synthesis inhibition readout, counter-screen | max response, % | 12% of 300,000 active | cell reporter, cycloheximide protein synthesis inhibition counterscreen; in the data active = max response mostly above about 13%, no sharp cut-off; inactive = mostly below about 14%; also: read at 38.3 µM for the half of the compounds with a filed dose
# Numbers stand for hits; n = inactive; u = inconclusive; x = not tested or not shown. Unless noted, calls follow the shape of the dose curve; as a rule, active = well fitted curve in the direction sought with a large enough effect; inconclusive = small, poorly fitted or top-dose-only effect, or another doubt; inactive = no such curve, though single readings can be large; an effect the other way counts as inactive or inconclusive.
SMILES,AmpC inh no detg,NS1 function inh,AmpC detergent,Shiga inhibitor,Cycloheximide cs
COC(=O)c1sc(N2C(=O)C(O)=C(C(=O)c3ccc(C)o3)C2c2ccc([N+](=O)[O-])cc2)nc1C (stereo not drawn),n,n,n,69,39
NC(=O)c1nn(CC(=O)Nc2cccc(S(=O)(=O)N3CCCC3)c2)c(=O)c2ccccc12,n,x,n,x,x
Cc1cc(C)c(C(=O)CSc2nnc(C)c(=O)[nH]2)cc1C,n,n,n,95,48
Cc1ccc(CNC(=O)/C=C/c2ccc(S(=O)(=O)NCc3ccco3)cc2)cc1,n,n,u,40,21
COc1ccc(-c2onc(C)c2C)cc1S(=O)(=O)Nc1cccc(C#N)c1,x,x,n,x,x
COc1ccc(NC(=O)C(c2ccccn2)N(C(C)=O)c2ccc(C)cc2)cc1 (stereo not drawn),n,n,n,60,16
CCOc1ccc(C2C(C#N)=C(N)Oc3cc(C)n(CCN4CCOCC4)c(=O)c32)cc1OCC (stereo not drawn),n,n,u,n,n
CCNc1nc(NCC)nc(N/N=C/c2ccc(Br)cc2)n1,n,x,n,n,n
Cc1ccc(S(=O)(=O)CCc2nnc(NC(=O)C3CCCO3)s2)cc1 (stereo not drawn),n,n,n,n,n
CC(C)CNC(=O)COCc1cc(-c2ccc3c(c2)OCO3)on1,n,n,n,100,38
COc1ccc(Nc2nccc(-c3cccc(N)c3)n2)cc1,n,u,n,71.0,68.2
O=C1Nc2cc(Cl)ccc2Oc2cc(Oc3ccccc3)ccc21,x,x,n,x,x
C/C(=N\NC(=O)c1ccc(C)cc1C)c1ccc2c(c1)OCO2,n,n,u,67,26
Cc1n[nH]c(=O)n1-c1ccc(OCc2ccccc2)cc1,n,n,n,92,53
COc1ccc(C)cc1-n1c(C)cc(C=O)c1C,n,n,n,n,n
Cc1ccc2nc(-c3ccc(NC(=O)C4CCCO4)cc3)[nH]c2c1 (stereo not drawn),n,n,n,n,55
COc1ccc(CC(=O)N2CCCC(CNC(=O)c3ccccc3Cl)C2)cc1 (stereo not drawn),n,n,n,33.1,n
COc1ccc(NC(=O)c2ccc(C(=O)c3ccccc3)o2)cc1,n,n,n,n,30
CCc1nc(SC)ncc1C(=O)NCc1cccc(Br)c1,x,x,n,x,x
COc1ccccc1C(=O)Nc1cccc(-c2cn3ccsc3n2)c1,n,n,u,42,27
COc1ccc(NC(=O)Cn2cnc3c(nc4n3CCCCC4)c2=O)c(OC)c1,x,x,n,x,x
CCn1ncc(/C=N\NC(=O)Cc2ccc([N+](=O)[O-])cc2)c1C,n,n,n,n,n
O=C(N/N=C(/CC(=O)c1cccs1)C(F)(F)F)c1ccc(O)cc1,7.94µM,n,n,n,n
COc1ccc(S(=O)(=O)N2CCN(C(=O)c3cc(-c4ccc(C)cc4)n[nH]3)CC2)cc1,n,n,n,n,n
N#C/C(=N\Nc1ccccc1)C(=N)N1CCOCC1,n,n,n,41.0,30.1
SMILES,AmpC inh no detg,NS1 function inh,AmpC detergent,Shiga inhibitor,Cycloheximide cs
O=[N+]([O-])c1cccc(S(=O)(=O)NCCc2ccccc2)c1,n,n,n,n,n
COc1cc2c(cc1OC)C(c1cccs1)N(C(=O)c1cccc(S(=O)(=O)N(C)C)c1)CC2 (stereo not drawn),n,n,n,n,n
O=C(NCCc1ccc(F)cc1)c1ccc2c(=O)n3c(nc2c1)CCC3,n,x,u,x,x
O=C1c2ccccc2C(Nc2ccc3c(c2)OCO3)N1Cc1ccco1 (stereo not drawn),n,n,u,21,n
Cc1c(OCc2ccccc2)c(=O)ccn1Cc1ccccc1,n,n,u,n,11
COc1ccccc1/C=C1\SC(=S)N(CCC(=O)Nc2cccc(O)c2)C1=O,n,n,n,27,17
Cc1ccc(C(=O)Nc2nc(-c3ccc(F)cc3)cs2)o1,n,n,n,92,42
Cc1cc(C(=O)N/N=C/c2cccc(Cl)c2Cl)no1,n,n,n,76,38
COc1ccc(Cl)cc1NC(=O)NNC(=O)c1ccccn1,n,n,n,n,24
O=c1c2ccccc2nc(-c2ccccc2)n1Cc1ccc(Cl)cc1,n,n,u,n,n
COc1cccc(OCCn2cc(C(C)=O)c3ccccc32)c1,n,n,n,x,n
O=c1c2ccccc2nc(-c2ccccc2)n1Cc1ccccc1,n,n,u,83.1,n
Cc1ccc(NC(=O)c2ccccc2)cc1OC(=O)c1ccccc1,n,n,n,n,12.9
COc1ccc(C(=O)NN=C2CCCC2)c(OC)c1,n,n,u,n,20
COc1ccc(/C=N/Nc2nccnc2Cl)c(OC)c1,n,n,n,78.1,29.2
COc1cccc(C(=O)N2CCN(c3ncccn3)CC2)c1,n,n,n,n,n
Cc1c(CCO)c(=O)[nH]n1C(=O)c1ccc(F)cc1,n,n,n,65,24
CC(=O)Nc1ccccc1OCc1cnc(Cl)s1,n,n,n,n,n
CCc1cccc(NC(=O)c2ccc(Br)o2)c1,n,n,u,105,23
CCOc1ccc(CC(=O)Nc2ccc(-c3ccc4nnc(C)n4n3)cc2)cc1,n,x,n,n,n
N/C(=N\NC(=O)Nc1ccc(Cl)cc1)c1ccccn1,n,n,n,88,39
CCOc1ccc(NC(=O)c2cccc(N3CCCS3(=O)=O)c2)cc1,x,x,n,x,x
C(=C\c1nnc(-c2cccs2)o1)/c1ccccc1,n,n,n,71,63
Cc1cccc(C)c1OCc1cc(C(=O)NCC2CC2)no1,n,n,n,n,10.0
OCCCSCCO,x,n,x,x,x
SMILES,AmpC inh no detg,NS1 function inh,AmpC detergent,Shiga inhibitor,Cycloheximide cs
O=C(Nc1ccc2c(c1)OCO2)NC1CCN(Cc2ccccc2)CC1,n,n,n,41,36
Cc1onc(-c2ccccc2)c1-c1csc(N/N=C/c2ccccc2)n1,n,n,n,n,n
Cn1c(SCC(=O)c2ccc3c(c2)OCO3)nnc1-c1ccccn1,x,n,n,n,n
COc1ccc(N2CCN(C(=O)c3ccc4nc(N5CCCCC5)sc4c3)CC2)cc1,n,n,n,44,53
CC(=O)Nc1ccc(C(=O)NCC(=O)OCc2c(F)cccc2Cl)cc1,n,x,u,n,n
CN(CC(=O)O/N=C(\N)c1ccccn1)S(=O)(=O)c1ccccc1,n,n,n,44,n
O=C(c1cc(C2CC2)nn1-c1ccccc1)N1CCN(S(=O)(=O)c2c(F)cccc2F)CC1,n,x,n,x,x
Cc1nnc2sc(-c3ccc(N(C)C)cc3)nn2c1=O,n,n,n,54,28
Cc1cc(C(=O)Nc2ccc3c(c2)OCO3)no1,n,n,n,n,n
COCc1c(C(=O)Nc2nc(C)cs2)oc2ccccc12,n,x,n,43.6,24.8
CCOC(=O)c1ccc(NC(=O)N(CC)CC)cc1,n,n,n,62,37
O=c1oc2ccccc2cc1-c1ccccc1,n,n,n,n,30
CC(=O)c1ccc(NC(=O)c2ccc(N3C(=O)c4cccnc4C3=O)cc2)cc1,n,n,n,n,22
Cc1ccc(-c2csc(NC(=O)CCNC(=O)c3ccco3)n2)cc1,n,x,n,43.4,20.2
CCNC(=O)COc1ccc(Br)cc1Cl,n,n,n,60,28
COc1ccc(NC(=O)CSc2nnnn2C)cc1,n,n,n,n,n
N#Cc1ccccc1NC(=O)Nc1ccc(Cl)cc1,n,n,n,n,n
CCOC(=O)c1sc(=S)n(-c2ccc(C)cc2)c1N,n,x,n,n,n
